A selection: hits, their analogues and other compounds. The true share with any hit is near 7.5%.
FLuc modulator: inhibits or activates purified firefly luciferase, miR-21 counter-screen; P08659; purified FLuc, Km substrates, luminescence inhibition; Potency, µM (doses to about 57.5 µM), inactives show at the highest dose activity change, negative = inhibition, hits mostly inhibitors; 360,000 compounds, 6.9% hits; AID 588342;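 also: plate controls were vehicle for no effect and reference inhibitor for full effect; nearly all actives have a fitted effect of over 55% in size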
Target sequence (P08659 whole entry, looked up): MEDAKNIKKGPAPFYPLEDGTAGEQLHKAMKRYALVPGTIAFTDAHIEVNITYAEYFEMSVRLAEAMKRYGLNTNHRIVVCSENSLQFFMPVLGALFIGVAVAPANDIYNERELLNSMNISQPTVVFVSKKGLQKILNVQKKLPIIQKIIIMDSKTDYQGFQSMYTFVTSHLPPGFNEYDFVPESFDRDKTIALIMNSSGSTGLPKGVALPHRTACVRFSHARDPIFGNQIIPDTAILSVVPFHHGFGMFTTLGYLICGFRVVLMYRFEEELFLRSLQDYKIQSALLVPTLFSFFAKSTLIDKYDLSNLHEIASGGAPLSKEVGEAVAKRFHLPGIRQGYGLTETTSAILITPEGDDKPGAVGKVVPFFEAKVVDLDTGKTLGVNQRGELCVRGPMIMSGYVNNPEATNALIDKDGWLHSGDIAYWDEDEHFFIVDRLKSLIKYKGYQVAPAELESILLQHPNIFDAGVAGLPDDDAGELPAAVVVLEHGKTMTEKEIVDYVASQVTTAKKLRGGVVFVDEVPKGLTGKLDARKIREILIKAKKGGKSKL
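Purified P. pyralis luciferase, 10 nM final, with Km-level 10 uM D-luciferin and 10 uM ATP in 50 mM Tris acetate pH 7.5, 10 mM Mg acetate, 0.01% Tween-20, 0.05% BSA; 6-point qHTS titration about 60 µM downward; luminescence read.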
ELG1 genotoxic: inducers of genotoxicity in HEK293T ELG1-luciferase cells; AID 504466; Potency, µM (highest dose often 46 µM), for inactives: top-dose activity change, positive = activation, hits mostly activators; HEK293T ELG1-luciferase reporter, luminescence, 16 h; 330,000 compounds, 1.3% hits; also: % of control where 0% means no effect; nearly all actives have a fitted effect of over 60% in size
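Genotoxic stress is detected as increased luminescence from luciferase-tagged ELG1 in HEK293T cells, measured with ONE-Glo after a 16 hr treatment at 37 °C.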
Luc counter: blocks Kinase-Glo luciferase, a counter-screen artifact; Q27757; Kinase-Glo luciferase, ATP luminescence, 8 min; Potency, µM (doses to about 38.3 µM), for inactives: at the highest dose activity change, negative = inhibition, usual class: inhibitors; 200,000 compounds, 0.28% hits; AID 1379; also: % is scaled to controls: 0 for no effect and ±100 for the full control effect; nearly all actives have a fitted effect of over 60% in size
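Kinase-Glo luciferase light output from ATP and luciferin was measured with 10 uM ATP, within the enzyme's linear range. Buffer: 50 mM imidazole pH 7.2, 50 mM KCl, 7 mM MgCl2, 0.01% Tween 20, 0.05% BSA; luminescence read after 8 min at ambient temperature.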
SMN2 splice up: SMN2 splice variant enhancement. HEK293 SMN2-luciferase splicing reporter, luminescence, 30-36 h. Potency, µM (doses to about 46.1 µM), without a hit: top-dose activity change, positive = activation, usual class: activators. 210,000 compounds, 2.8% hits. AID 1458; also: % of control where 0% means no effect; nearly all actives have a fitted effect of over 55% in size
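qHTS luciferase splicing reporter: luminescence rises when SMN2 exon 7 is included in transfected HEK293 cells. Compound exposure lasted 30-36 h at 37C, with 4.5 mM final sodium butyrate as control, followed by a ONE-Glo read.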
Rab9 prom act: activators of Rab9 promoter. Huh7 Rab9 promoter-luciferase reporter, luminescence, 24 h. Potency, µM (doses to about 9.22 µM), for inactives: at the top dose activation, negative = inhibition, hits mostly activators. 320,000 compounds, 2.8% hits. AID 485297; also: % of control where 0% means no effect; nearly all actives have a fitted effect of over 60% in size
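Luminescence read-out: Huh7 cells stably expressing Rab9-luciferase, treated 24 h with compound at 37 °C, then lysed with luciferase reagent for 10 min at ambient before reading.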
NPC1 promoter act: activates the NPC1 promoter; Potency, µM (doses to about 9.22 µM), for inactives: at the top dose activation, hits mostly activators; 320,000 compounds, 2.4% hits; Huh7 NPC1 promoter luciferase reporter, 24 h; also: % of control where 0% means no effect; nearly all actives have a fitted effect of over 60% in size
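Luminescence read-out of NPC1 promoter-driven luciferase in stably transfected Huh7 cells; compounds delivered in DMSO and left 24 h at 37C, 5% CO2, qHTS titration format.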
An asterisk follows results filed as active; [ ] = another dose, or the depositor's remark. Calls follow the shape of the dose curve; as a rule, active = well fitted curve in the direction sought with a large enough effect; inconclusive = small, poorly fitted or top-dose-only effect, or another doubt; inactive = no such curve, though single readings can be large; an effect the other way counts as inactive or inconclusive. Potency is read from the fitted curve at half-maximal effect.

Screening COc1cccc(-c2nc3sc4c(c3c(=O)[nH]2)CCCCC4)c1 returned FLuc modulator 0.151µM*, ELG1 genotoxic inconclusive, Luc counter -10.6%, SMN2 splice up 0.891µM*, Rab9 prom act inconclusive and NPC1 promoter act inconclusive.
CC(=C/c1ccc(C(C)C)cc1)/C=N/NC(=O)CSc1ccccn1 was read as FLuc modulator inconclusive, ELG1 genotoxic inconclusive, Luc counter -2.0%, SMN2 splice up 2.8%[1.84 µM], Rab9 prom act 2.82µM* and NPC1 promoter act inconclusive.
Screening COc1ccc(-c2nnc(-c3ccccc3)o2)cc1OC returned FLuc modulator 8.49µM*, ELG1 genotoxic inconclusive, Rab9 prom act 1.78µM* and NPC1 promoter act 2.24µM*.
CCOC(=O)c1cc(-c2ccc(F)cc2)n(CCC(=O)Nc2ccccc2OC)c1C was read as FLuc modulator -3.7%.
`C=CCNC(=O)c1ccc(-c2cccc([N+](=O)[O-])c2)o1` gave FLuc modulator inconclusive, ELG1 genotoxic inconclusive, Luc counter 0.4%, SMN2 splice up 22.4µM*, Rab9 prom act inconclusive and NPC1 promoter act inconclusive.
For Cc1cccc(NC(=O)COc2ccc3c(c2)CCC3)n1 the results were FLuc modulator 10.7µM*, ELG1 genotoxic 17.5%, Rab9 prom act inconclusive and NPC1 promoter act 24.9%.
O=C(NCC1CCCO1)c1ccc(COc2ccc(Cl)cc2)cc1 (stereo not drawn) was read as FLuc modulator -11.1%, ELG1 genotoxic -5.2%, Luc counter -0.6%, SMN2 splice up -46.1%, Rab9 prom act -2.9% and NPC1 promoter act -1.1%.
O=C(Nc1nc2ccccc2s1)c1c(F)cccc1Cl was read as FLuc modulator 23.9µM*, ELG1 genotoxic inconclusive, Rab9 prom act inconclusive and NPC1 promoter act inconclusive.
Screening C=CCOc1ccc(C=Nc2ccc(OC)cc2)c(O)c1 returned FLuc modulator 8.49µM*, ELG1 genotoxic 1.2%, Rab9 prom act -11.1% and NPC1 promoter act -0.2%.
Cc1ccc(NC(=O)C(C)[n+]2ccccc2)cc1[N+](=O)[O-] (stereo not drawn) was read as FLuc modulator 3.3%, ELG1 genotoxic 0.8%, Luc counter -0.8%, SMN2 splice up 28.2µM*, Rab9 prom act -4.3% and NPC1 promoter act -0.7%.
Screening COc1cccc(C2C(=O)c3ccccc3C2=O)c1 returned FLuc modulator 26.9µM*, ELG1 genotoxic 2.2%, Rab9 prom act 5.1% and NPC1 promoter act -7.5%.
For Cc1noc(C(=O)Nc2ccc(Cl)cc2)c1Cl the results were FLuc modulator -0.4%, ELG1 genotoxic 0.0%, Rab9 prom act 5.0% and NPC1 promoter act -0.8%.
CN(C)c1ccc(/C=N/NC(=O)CSc2ccccn2)cc1 was read as FLuc modulator 12µM*, ELG1 genotoxic inconclusive, Rab9 prom act inconclusive and NPC1 promoter act 27.0%.
Screening Cc1cc(C)cc(NC(=O)c2cc(S(=O)(=O)N3CCCC3)ccc2F)c1 returned FLuc modulator -11.1%.
`Cc1ccc(S(=O)(=O)Nc2cccc(-c3ccc4nnc(C)n4n3)c2)s1` gave FLuc modulator 2.4%, ELG1 genotoxic 20.6µM*, Luc counter -1.1%, SMN2 splice up 12.6µM*, Rab9 prom act 0.9% and NPC1 promoter act -12.1%.
COc1ccc2c(CCNC(=O)Nc3ccccc3)c[nH]c2c1 was read as FLuc modulator 0.1%, ELG1 genotoxic -1.4%, Luc counter 8.3%, Rab9 prom act 4.2% and NPC1 promoter act -10.3%.
For Cc1ccc(NS(=O)(=O)c2c(C)nc3sc(C)cn3c2=O)c(C)c1 the results were FLuc modulator -8.2%.
For CCN(CC)S(=O)(=O)c1ccc2c(c1)N(CC(=O)N1CCN(c3ccc(Cl)cc3)CC1)C(=O)CO2 the results were FLuc modulator 0.3%.
`O=C(CCCN1C(=O)/C(=C/c2ccccc2Cl)SC1=S)Nc1cccnc1` gave FLuc modulator 13.5µM*, ELG1 genotoxic -10.3%, Rab9 prom act -31.6% and NPC1 promoter act -22.1%.
O=C(COc1ccccc1)NNC(=O)c1cc2ccccc2o1 was read as FLuc modulator -10.9%, ELG1 genotoxic 0.7%, Luc counter -0.7%, SMN2 splice up -12.6%, Rab9 prom act 0.7% and NPC1 promoter act 0.6%.
`COc1cc(OC)c(C(=O)OCC(=O)c2cc(C)n(CC3CCCO3)c2C)cc1OC` (stereo not drawn) gave FLuc modulator 21.3µM*, ELG1 genotoxic 1.6%, Luc counter 2.9%, SMN2 splice up 7.1%, Rab9 prom act 2.6% and NPC1 promoter act -1.3%.
Screening Cc1ccc(NC(=O)c2cc(C)on2)cc1 returned FLuc modulator 6.75µM*, ELG1 genotoxic inconclusive, Rab9 prom act 1.41µM* and NPC1 promoter act 1.41µM*.
Screening NS(=O)(=O)c1cc([C@@]2(O)NC(=O)c3ccccc32)ccc1Cl returned Luc counter -0.9%[17.1 µM] and SMN2 splice up -3.3%[20.6 µM].
Screening Cc1ccc(/C=C/C(=O)Nc2ccc(N(C)C)cc2)o1 returned FLuc modulator 3.01µM*, ELG1 genotoxic inconclusive, Luc counter 7.6%, SMN2 splice up 14.1µM*, Rab9 prom act inconclusive and NPC1 promoter act inconclusive.
For CN[C@@H]1[C@H](O[C@H]2[C@H](O[C@H]3[C@H](O)[C@@H](O)[C@H](N=C(N)N)[C@@H](O)[C@@H]3N=C(N)N)O[C@@H](C)[C@]2(O)C=O)O[C@@H](CO)[C@H](O)[C@H]1O the results were Luc counter 1.9%[39.9 µM].
Cc1ccc(-c2nc(C(Cl)Cl)c3ccccc3n2)cc1 was read as FLuc modulator 13.5µM*, ELG1 genotoxic 17.6%, Rab9 prom act -40.7% and NPC1 promoter act -36.5%.
Screening COC(=O)N1N=C(c2ccc(Br)cc2)CC1(O)C(F)(F)F (stereo not drawn) returned FLuc modulator 10.7µM*, ELG1 genotoxic inconclusive, Luc counter -1.4%, SMN2 splice up 15.8µM*, Rab9 prom act inconclusive and NPC1 promoter act 3.55µM*.
`CCOC(=O)/C(C#N)=C\c1c(OCC)n(CC)c2ccccc12` gave FLuc modulator 3.0%, ELG1 genotoxic -4.9%, Luc counter 3.6%, SMN2 splice up -14.6%, Rab9 prom act 0.6% and NPC1 promoter act 1.1%.
Screening O=C(C1=C(O)C(=O)N(c2ccccc2)C1c1ccc([N+](=O)[O-])cc1)c1cccs1 (stereo not drawn) returned FLuc modulator inconclusive, ELG1 genotoxic -1.7%, Luc counter 0.1%, SMN2 splice up -4.0%, Rab9 prom act -2.8% and NPC1 promoter act -11.7%.
For Cc1ccc(/C=N/NC(=O)C(O)c2ccccc2)o1 (stereo not drawn) the results were FLuc modulator -1.3%, ELG1 genotoxic 0.6%, Rab9 prom act 0.5% and NPC1 promoter act -1.5%.
